# Results from PMC11006913.
# Changes are numbered by the printed parent chain.
# Assays:
# Test in all cases: PBM; 200 nM protein, PBS
# Details in all cases: dsDNA, one strand shown
# HOXB9 [1] = molecular target: HOXB9 (Homo sapiens, UniProt P17482 171-250, T197M)
# HOXC9 [2] = molecular target: HOXC9 (Homo sapiens, UniProt P31274 178-260, K195R)
# HOXA7 [3] = molecular target: HOXA7 (Homo sapiens, UniProt P31268 116-202)
# HOXB6 [4] = molecular target: HOXB6 (Homo sapiens, UniProt P17509 132-218, K202E)
# HOXB9 [5] = molecular target: HOXB9 (Homo sapiens, UniProt P17482 171-250)
# HOXC9 [6] = molecular target: HOXC9 (Homo sapiens, UniProt P31274 178-260)
# HOXC9 [7] = molecular target: HOXC9 (Homo sapiens, UniProt P31274 178-260, R193K)
# HOXC10 [8] = molecular target: HOXC10 (Homo sapiens, UniProt Q9NYD6 254-340, K271E)
# HOXB9 [9] = molecular target: HOXB9 (Homo sapiens, UniProt P17482 171-250, R186Q)
# HOXC9 [10] = molecular target: HOXC9 (Homo sapiens, UniProt P31274 178-260, R222W)
# HOXA7 [11] = molecular target: HOXA7 (Homo sapiens, UniProt P31268 116-202, W177C)
# HOXB6 [12] = molecular target: HOXB6 (Homo sapiens, UniProt P17509 132-218)
# VENTX [13] = molecular target: T1, VENTX (Homo sapiens, UniProt O95231 78-163, R121Q)
# T1 sequence: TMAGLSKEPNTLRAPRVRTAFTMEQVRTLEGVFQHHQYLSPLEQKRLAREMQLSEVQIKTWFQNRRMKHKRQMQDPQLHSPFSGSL
# VENTX [14] = molecular target: T2, VENTX (Homo sapiens, UniProt O95231 78-163, Y115F)
# T2 sequence: T1 sequence with Y38F, Q44R
# PAX4 [15] = molecular target: T3, PAX4 (Homo sapiens, UniProt O43316 9-242)
# T3 sequence: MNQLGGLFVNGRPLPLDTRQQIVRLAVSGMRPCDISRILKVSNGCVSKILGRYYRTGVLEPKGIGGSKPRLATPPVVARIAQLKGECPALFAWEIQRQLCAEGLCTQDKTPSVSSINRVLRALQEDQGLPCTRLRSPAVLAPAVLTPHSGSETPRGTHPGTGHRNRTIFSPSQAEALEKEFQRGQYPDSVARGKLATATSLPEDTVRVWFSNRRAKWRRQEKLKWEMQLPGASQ
# HOXC10 [16] = molecular target: HOXC10 (Homo sapiens, UniProt Q9NYD6 254-340)
# PAX4 [17] = molecular target: T4, PAX4 (Homo sapiens, UniProt O43316 9-242, R200K)
# T4 sequence: T3 sequence with R192K
# HOXB4 = HOXB4 (Homo sapiens, UniProt P17483 148-234, V174I)
# HOXA4 [18] = molecular target: HOXA4 (Homo sapiens, UniProt Q00056 201-287, W262R)
# HOXA2 [19] = molecular target: HOXA2 (Homo sapiens, UniProt O43364 129-215, R185T)
# HOXA4 [20] = molecular target: HOXA4 (Homo sapiens, UniProt Q00056 201-287, R217L)
# PITX2 = PITX2 (Homo sapiens, UniProt Q99697 72-157)
# HOXA2 [21] = molecular target: HOXA2 (Homo sapiens, UniProt O43364 129-215, R185K)
# HOXA4 [22] = molecular target: HOXA4 (Homo sapiens, UniProt Q00056 201-287)
# HOXA2 [23] = molecular target: HOXA2 (Homo sapiens, UniProt O43364 129-215, Y150S)
# HOXA4 [24] = molecular target: HOXA4 (Homo sapiens, UniProt Q00056 201-287, W262F)
# HOXA2 [25] = molecular target: HOXA2 (Homo sapiens, UniProt O43364 129-215)
# HOXA2 (Homo sapiens, UniProt O43364 129-215), sequence (O43364 129-215): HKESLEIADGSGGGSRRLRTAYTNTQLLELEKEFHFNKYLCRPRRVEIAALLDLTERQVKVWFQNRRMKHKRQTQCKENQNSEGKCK
# HOXC10 (Homo sapiens, UniProt Q9NYD6 254-340, K271E), sequence (Q9NYD6 254-340 K271E): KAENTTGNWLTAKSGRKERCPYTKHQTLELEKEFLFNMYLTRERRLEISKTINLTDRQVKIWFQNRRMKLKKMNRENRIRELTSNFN
# HOXC9 (Homo sapiens, UniProt P31274 178-260, K195R), sequence (P31274 178-260 K195R): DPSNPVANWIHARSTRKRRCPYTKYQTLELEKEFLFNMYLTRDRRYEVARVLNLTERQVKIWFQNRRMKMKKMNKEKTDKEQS
# HOXC9 (Homo sapiens, UniProt P31274 178-260, R222W), sequence (P31274 178-260 R222W): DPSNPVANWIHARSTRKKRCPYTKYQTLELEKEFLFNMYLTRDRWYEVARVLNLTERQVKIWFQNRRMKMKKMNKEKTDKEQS
# HOXC9 (Homo sapiens, UniProt P31274 178-260, R193K), sequence (P31274 178-260 R193K): as the sequence (P31274 178-260 R222W) above, with R16K, W45R counted along it
# HOXC9 (Homo sapiens, UniProt P31274 178-260), sequence (P31274 178-260): as the sequence (P31274 178-260 R222W) above, with W45R counted along it
# HOXB9 (Homo sapiens, UniProt P17482 171-250, T197M), sequence (P17482 171-250 T197M): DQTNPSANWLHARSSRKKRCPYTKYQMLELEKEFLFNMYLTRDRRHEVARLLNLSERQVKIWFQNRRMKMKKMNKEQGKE
# HOXB9 (Homo sapiens, UniProt P17482 171-250, R186Q), sequence (P17482 171-250 R186Q): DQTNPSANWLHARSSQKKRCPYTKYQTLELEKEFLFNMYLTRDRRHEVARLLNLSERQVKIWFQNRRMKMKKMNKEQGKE
# HOXA7 (Homo sapiens, UniProt P31268 116-202, W177C), sequence (P31268 116-202 W177C): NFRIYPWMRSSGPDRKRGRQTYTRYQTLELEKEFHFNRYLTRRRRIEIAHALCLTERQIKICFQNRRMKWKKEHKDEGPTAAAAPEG
# HOXB6 (Homo sapiens, UniProt P17509 132-218), sequence (P17509 132-218): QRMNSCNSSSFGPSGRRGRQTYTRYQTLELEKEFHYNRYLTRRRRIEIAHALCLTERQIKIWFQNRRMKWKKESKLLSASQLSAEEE
# HOXC10 (Homo sapiens, UniProt Q9NYD6 254-340), sequence (Q9NYD6 254-340): as the sequence (Q9NYD6 254-340 K271E) above, with E18K counted along it
# HOXA7 (Homo sapiens, UniProt P31268 116-202), sequence (P31268 116-202): as the sequence (P31268 116-202 W177C) above, with C62W counted along it
# HOXB6 (Homo sapiens, UniProt P17509 132-218, K202E), sequence (P17509 132-218 K202E): as the sequence (P17509 132-218) above, with K71E counted along it
# HOXB9 (Homo sapiens, UniProt P17482 171-250), sequence (P17482 171-250): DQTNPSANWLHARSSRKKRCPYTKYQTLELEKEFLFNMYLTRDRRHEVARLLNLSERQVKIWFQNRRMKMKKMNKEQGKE
# HOXB4, sequence (P17483 148-234 V174I): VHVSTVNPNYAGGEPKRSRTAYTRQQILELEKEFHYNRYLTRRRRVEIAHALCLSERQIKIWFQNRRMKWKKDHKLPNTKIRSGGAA
# HOXA4 (Homo sapiens, UniProt Q00056 201-287), sequence (Q00056 201-287): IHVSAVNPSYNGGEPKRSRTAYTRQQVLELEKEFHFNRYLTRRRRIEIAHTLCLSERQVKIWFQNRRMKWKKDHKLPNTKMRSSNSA
# HOXA2 (Homo sapiens, UniProt O43364 129-215, Y150S), sequence (O43364 129-215 Y150S): as the sequence (O43364 129-215) above, with Y22S counted along it
# HOXA2 (Homo sapiens, UniProt O43364 129-215, R185K), sequence (O43364 129-215 R185K): as the sequence (O43364 129-215) above, with R57K counted along it
# HOXA4 (Homo sapiens, UniProt Q00056 201-287, R217L), sequence (Q00056 201-287 R217L): as the sequence (Q00056 201-287) above, with R17L counted along it
# HOXA4 (Homo sapiens, UniProt Q00056 201-287, W262F), sequence (Q00056 201-287 W262F): as the sequence (Q00056 201-287) above, with W62F counted along it
# HOXA4 (Homo sapiens, UniProt Q00056 201-287, W262R), sequence (Q00056 201-287 W262R): as the sequence (Q00056 201-287) above, with W62R counted along it
# HOXA2 (Homo sapiens, UniProt O43364 129-215, R185T), sequence (O43364 129-215 R185T): as the sequence (O43364 129-215) above, with R57T counted along it
sequence,measurement,setting,value
GACATTAA,binding signal,HOXB9 [1],"10 upbm affinity estimate (log intensity, higher = more binding, comparable within an allelic series)"
same,binding signal,HOXC9 [2],"12.6 upbm affinity estimate (log intensity, higher = more binding, comparable within an allelic series)"
same,binding signal,HOXA7 [3],"11.2 upbm affinity estimate (log intensity, higher = more binding, comparable within an allelic series)"
same,binding signal,HOXB6 [4],"10 upbm affinity estimate (log intensity, higher = more binding, comparable within an allelic series)"
same,binding signal,HOXB9 [5],"11.8 upbm affinity estimate (log intensity, higher = more binding, comparable within an allelic series)"
same,binding signal,HOXC9 [6],"12.6 upbm affinity estimate (log intensity, higher = more binding, comparable within an allelic series)"
same,binding signal,HOXC9 [7],"12.5 upbm affinity estimate (log intensity, higher = more binding, comparable within an allelic series)"
same,binding signal,HOXC10 [8],"11.9 upbm affinity estimate (log intensity, higher = more binding, comparable within an allelic series)"
same,binding signal,HOXB9 [9],"11.6 upbm affinity estimate (log intensity, higher = more binding, comparable within an allelic series)"
same,binding signal,HOXC9 [10],"10.9 upbm affinity estimate (log intensity, higher = more binding, comparable within an allelic series)"
same,binding signal,HOXA7 [11],"8.93 upbm affinity estimate (log intensity, higher = more binding, comparable within an allelic series)"
same,binding signal,HOXB6 [12],"11.7 upbm affinity estimate (log intensity, higher = more binding, comparable within an allelic series)"
ACCGTTTA,binding signal,VENTX [13],"10.1 upbm affinity estimate (log intensity, higher = more binding, comparable within an allelic series)"
same,binding signal,VENTX [14],"10.1 upbm affinity estimate (log intensity, higher = more binding, comparable within an allelic series)"
same,binding signal,PAX4 [15],"10.4 upbm affinity estimate (log intensity, higher = more binding, comparable within an allelic series)"
CATTAATA,binding signal,HOXB9 [1],"10.2 upbm affinity estimate (log intensity, higher = more binding, comparable within an allelic series)"
same,binding signal,HOXC9 [2],"12.7 upbm affinity estimate (log intensity, higher = more binding, comparable within an allelic series)"
same,binding signal,HOXA7 [3],"11.5 upbm affinity estimate (log intensity, higher = more binding, comparable within an allelic series)"
same,binding signal,HOXC10 [16],"12.2 upbm affinity estimate (log intensity, higher = more binding, comparable within an allelic series)"
same,binding signal,PAX4 [17],"11.6 upbm affinity estimate (log intensity, higher = more binding, comparable within an allelic series)"
same,binding signal,HOXB6 [4],"10.1 upbm affinity estimate (log intensity, higher = more binding, comparable within an allelic series)"
same,binding signal,HOXB9 [5],"12 upbm affinity estimate (log intensity, higher = more binding, comparable within an allelic series)"
same,binding signal,HOXB4,"13.6 upbm affinity estimate (log intensity, higher = more binding, comparable within an allelic series)"
same,binding signal,HOXC9 [6],"12.6 upbm affinity estimate (log intensity, higher = more binding, comparable within an allelic series)"
same,binding signal,HOXC9 [7],"12.6 upbm affinity estimate (log intensity, higher = more binding, comparable within an allelic series)"
same,binding signal,HOXC10 [8],"11.9 upbm affinity estimate (log intensity, higher = more binding, comparable within an allelic series)"
same,binding signal,HOXB9 [9],"11.7 upbm affinity estimate (log intensity, higher = more binding, comparable within an allelic series)"
same,binding signal,HOXC9 [10],"11.1 upbm affinity estimate (log intensity, higher = more binding, comparable within an allelic series)"
same,binding signal,HOXA7 [11],"9 upbm affinity estimate (log intensity, higher = more binding, comparable within an allelic series)"
same,binding signal,HOXB6 [12],"11.9 upbm affinity estimate (log intensity, higher = more binding, comparable within an allelic series)"
ATTAACGA,binding signal,HOXB9 [1],"10 upbm affinity estimate (log intensity, higher = more binding, comparable within an allelic series)"
same,binding signal,HOXA4 [18],"10.6 upbm affinity estimate (log intensity, higher = more binding, comparable within an allelic series)"
same,binding signal,HOXC9 [2],"12.6 upbm affinity estimate (log intensity, higher = more binding, comparable within an allelic series)"
same,binding signal,HOXC10 [16],"12.2 upbm affinity estimate (log intensity, higher = more binding, comparable within an allelic series)"
same,binding signal,VENTX [14],"11.5 upbm affinity estimate (log intensity, higher = more binding, comparable within an allelic series)"
same,binding signal,HOXA2 [19],"12.4 upbm affinity estimate (log intensity, higher = more binding, comparable within an allelic series)"
same,binding signal,HOXA4 [20],"12 upbm affinity estimate (log intensity, higher = more binding, comparable within an allelic series)"
same,binding signal,HOXC9 [6],"12.5 upbm affinity estimate (log intensity, higher = more binding, comparable within an allelic series)"
same,binding signal,PITX2,"10.7 upbm affinity estimate (log intensity, higher = more binding, comparable within an allelic series)"
same,binding signal,HOXC9 [7],"12.5 upbm affinity estimate (log intensity, higher = more binding, comparable within an allelic series)"
same,binding signal,HOXA2 [21],"13.3 upbm affinity estimate (log intensity, higher = more binding, comparable within an allelic series)"
same,binding signal,HOXA4 [22],"13.6 upbm affinity estimate (log intensity, higher = more binding, comparable within an allelic series)"
same,binding signal,HOXC10 [8],"12.1 upbm affinity estimate (log intensity, higher = more binding, comparable within an allelic series)"
same,binding signal,HOXC9 [10],"10.9 upbm affinity estimate (log intensity, higher = more binding, comparable within an allelic series)"
same,binding signal,HOXA2 [23],"10.9 upbm affinity estimate (log intensity, higher = more binding, comparable within an allelic series)"
same,binding signal,HOXA4 [24],"11.4 upbm affinity estimate (log intensity, higher = more binding, comparable within an allelic series)"
same,binding signal,HOXA2 [25],"12 upbm affinity estimate (log intensity, higher = more binding, comparable within an allelic series)"
